PAFAH1B3 inh – PAFAH1B3 (human) inhibition; recombinant PAFAH1B3, FP-rhodamine probe, fluorescence polarization; inhibition, % at 3.39 µM; 340,000 compounds, 0.28% hits;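 active means inhibition above the screen-wide average of all tested compounds plus 3 SD, cut at about 25% in these data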;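 further: 0% = enzyme with DMSO only and 100% = wells lacking PAFAH1B3 protein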
DSG3 Ab inh – human desmoglein-3 autoantibody binding inhibition; binding (percent of control), % at 10 µM; 310,000 compounds, 0.48% hits; DSG3-coupled beads, scFv-anti-DSG3-GFP binding, flow cytometry; hits give low values; P32926; AID 588358;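 active means binding more than 3 SD below its plate's average and above zero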;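 further: hits lower antibody fragment binding to DSG3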
PAFAH2 FP inh – inhibitors of human PAFAH2; Q99487; recombinant PAFAH2, FP-rhodamine activity probe, fluorescence polarization; inhibition, % at 3.39 µM; 340,000 compounds, 0.99% hits; AID 492956;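 active means inhibition above the mean over all tested compounds plus 3 SD, cut at about 30% in these data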;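 further: inhibitors block probe labeling of enzyme so polarization drops; 0% = enzyme with DMSO and 100% = wells lacking PAFAH2 protein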
pPAFAH inh – inhibitors of human plasma PAF acetylhydrolase (pPAFAH). inhibition, % at 3.39 µM. 330,000 compounds, 1.5% hits. recombinant pPAFAH, FP-rhodamine probe fluorescence polarization. Q13093. AID 463082;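 active means inhibition above the mean inhibition across the screen plus 3 SD, cut at about 25% in these data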;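 further: inhibitors block binding of the rhodamine activity-based probe so polarization drops; 0% = enzyme with DMSO and 100% = wells lacking pPAFAH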
PfM18AAP inh – blocks P. falciparum M18 aspartyl aminopeptidase; AID 1822; inhibition, % at 7.35 µM; 290,000 compounds, 1.2% hits; recombinant PfM18AAP, H-Glu-NHMec fluorogenic cleavage;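 active means inhibition above the campaign mean inhibition over all tested compounds plus 3 SD, cut at about 28% in these data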;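 further: 0% = plate median of test compound wells and 100% = 2 mM ZnCl2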
PAFAH1B2 FP inh – PAFAH1B2 (human) inhibition; P68402; recombinant PAFAH1B2, FP-rhodamine activity probe, fluorescence polarization; inhibition, % at 3.39 µM; 340,000 compounds, 1.2% hits; AID 492953;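 active means inhibition above the mean of all tested compounds plus 3 SD, cut at about 24% in these data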;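 further: 0% = enzyme with DMSO and 100% = wells lacking PAFAH1B2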
pPAFAH FP conf – confirmation of human plasma PAF acetylhydrolase (pPAFAH) inhibitors; shares compounds with pPAFAH inh; recombinant pPAFAH, FP-Rh probe fluorescence polarization; inhibition, % at 3.39 µM; 2,300 compounds, 72% hits; AID 463230;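 active means mean inhibition of the triplicate above the hit cutoff set for the earlier primary screen, cut at about 25% in these data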;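 further: 0% = enzyme with DMSO and 100% = wells lacking pPAFAH enzyme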
Numbers without * were called inactive; x = not tested or not shown. Sampled rows, rich in hits. Any-hit rate of the full collection: about 3.8%.

SMILES	PAFAH1B3 inh	DSG3 Ab inh	PAFAH2 FP inh	pPAFAH inh	PfM18AAP inh	PAFAH1B2 FP inh	pPAFAH FP conf
CCCN(C(=O)CSc1nnc(-c2ccc3c(c2)OCO3)o1)C1CCS(=O)(=O)C1 (configuration not stated)	x	96.6	x	x	x	x	x
COc1cc2c(cc1OC)C(C)N(C(C)=O)CC2 (configuration not stated)	-0.6	89.3	6.2	0.7	-4.1	3.4	x
OCC(O)/C=N/Nc1nc(Nc2ccccc2)nc(Nc2ccccc2)n1 (configuration not stated)	-0.5	101.7	1.1	38.6*	6.9	-4.0	20.0
Cc1cc(Cl)ccc1OCCCC(=O)Nc1cc(S(=O)(=O)N2CCOCC2)ccc1N1CCOCC1	3.6	97.5	5.3	x	x	1.5	x
CC1=C(C(=O)OCc2ccccc2)C(c2cccc([N+](=O)[O-])c2)NC(=O)N1C (configuration not stated)	8.8	121.0	-2.5	-3.1	1.4	-0.7	x
O=C1c2ccccc2[C@@H]2C[C@@H](O)[C@H](Nc3cccc(Cl)n3)CCN12	9.3	100.2	69.0*	35.5*	x	1.7	23.1
O=C(O)c1cccc(-c2ccc(/C=N/Nc3ccc([N+](=O)[O-])cc3)o2)c1	2.0	94.3	5.4	41.7*	17.6	0.9	27.9*
CC(=O)Nc1ccc(S(=O)(=O)Nc2nc3ccccc3nc2Nc2ccc(N)cc2)cc1	12.2	90.2	11.4	38.0*	-6.5	3.0	10.7
O=C(NNC(=O)c1cc(-c2ccco2)nc2ccccc12)c1ccccc1	9.9	94.9	-2.2	3.8	1.7	5.7	x
O=C(Nc1nc2c(s1)CN(Cc1ccccc1)CC2)c1c(F)cccc1F	-0.7	117.1	-7.4	62.0*	-4.5	-3.8	2.3
N=C1/C(=C/c2ccc(-c3cccc(C(=O)O)c3)o2)C(=O)N=C2SC=C(c3ccccc3)N12	26.6*	56.1	32.0*	49.9*	12.6	26.3*	61.9*
CCCNC(=O)c1ccc(SC)cc1OC	5.3	x	7.4	1.6	6.5	6.7	x
O=C(NNC(=O)c1cc2cc(Br)ccc2oc1=O)c1ccc(O)cc1O	15.9	85.3	9.7	47.0*	15.3	1.3	47.1*
COc1cc(/C=C/C(=O)NC(C)C2CC3CCC2C3)cc(OC)c1OC (configuration not stated)	8.6	x	7.1	9.3	-2.7	16.6	x
O=[N+]([O-])c1ccc(S(=O)(=O)NN=CCCc2ccccc2)cc1	-4.6	123.1	-5.3	x	x	10.0	x
CC(C)(C)c1ccc(-n2ncc3c2CCCC3NC(=O)CCN2CCCO2)cc1 (configuration not stated)	4.0	101.1	5.4	37.3*	-2.4	5.2	18.5
Cc1ccc(NC(=O)c2cc(S(=O)(=O)N3CCOCC3)cn2C)cc1Cl	1.2	97.6	-0.1	2.0	-11.3	2.2	x
CCNc1ccc(Br)cc(C(=O)/C=C/c2ccc(Cl)cc2Cl)c1=O	16.1	90.0	33.0*	66.3*	20.8	2.7	34.1*
CC(OC(=O)c1ccccn1)C(=O)Nc1ccc2c(c1)OCCO2 (configuration not stated)	1.5	95.0	-4.2	47.8*	x	-0.3	3.6
CCCCS(=O)(=O)N1CCC(C(=O)Oc2ccc(Cl)cc2)CC1	5.5	111.6	0.8	2.3	-1.4	10.7	x
CCOc1cccc(CNn2cnnc2)c1OCc1ccccc1Cl	6.7	100.0	2.9	2.9	3.3	2.7	x
Cc1cccc(N2CCN(C(=O)c3ccc4nc(N5CCCCC5)sc4c3)CC2)c1C	-2.7	86.8	-1.7	40.2*	-8.1	-0.3	9.3
C=C1c2cccc(O)c2C(O)=C2C(=O)[C@]3(O)C(O)=C(C(N)=O)C(=O)[C@@H](N(C)C)[C@@H]3[C@@H](O)[C@H]12	18.2	96.5	22.6	94.8*	18.4	11.9	17.5
CCOC(=O)c1c(C)[nH]c(C)c1C(=O)COC(=O)Cc1n[nH]c(=O)c2ccccc12	-2.4	x	-9.5	2.5	x	0.6	x
Oc1c(Br)cc(Br)cc1CNc1cccc2cccnc12	28.0*	101.2	24.4	60.6*	32.9*	16.9	24.5
SMILES	PAFAH1B3 inh	DSG3 Ab inh	PAFAH2 FP inh	pPAFAH inh	PfM18AAP inh	PAFAH1B2 FP inh	pPAFAH FP conf
CCn1c(SCc2nc3sc(C(=O)O)c(C)c3c(=O)[nH]2)nc2ccccc21	43.4*	96.1	15.7	48.2*	33.0*	11.9	47.2*
CC(C)NC(=O)N(C)C[C@@H]1Oc2cc(Br)ccc2S(=O)(=O)N([C@@H](C)CO)C[C@H]1C	x	108.8	x	x	x	x	x
COc1ccc(NC(=O)CCCN2C(=O)CN(C)C2=O)cc1Cl	6.3	89.3	11.3	1.5	x	4.7	x
COc1ccccc1NC(=O)CSc1nc(O)cc(=O)n1-c1ccccc1OC	5.7	98.8	-3.2	42.6*	13.2	-2.8	-0.5
COc1ccc(NS(=O)(=O)c2ccc3c(c2)[C@H]2C=CC[C@H]2[C@@H](c2ccc(C(=O)O)cc2)N3)cc1	45.9*	92.2	68.1*	73.5*	17.6	30.7*	66.1*
N#CCn1c(Cc2ccccc2)nc2ccccc2c1=O	7.6	114.2	-2.7	x	5.2	3.5	x
CCCNC(=O)c1cc(S(=O)(=O)N2CCC3(CC2)OCCO3)ccc1F	x	104.0	x	x	x	x	x
COc1cccc(OC)c1-c1nn2c(-c3cc(-c4ccccc4)n[nH]3)nnc2s1	-2.0	83.4	42.3*	37.2*	0.1	0.4	45.9*
CCc1ccc(NC(=O)Nc2cc(C(=O)NCC3CCCO3)ccc2N2CC3CC(C2)c2cccc(=O)n2C3)cc1 (configuration not stated)	6.1	97.5	17.7	87.4*	-3.4	0.4	93.5*
O=c1c(-c2c(O)cc(O)c3c(=O)cc(-c4ccc(O)cc4)oc23)c(-c2ccc(O)cc2)oc2cc(O)cc(O)c12	43.9*	x	21.4	66.0*	x	17.0	68.4*
C=CCOc1ccc(C(c2c(C(=O)O)[nH]c3ccccc23)c2c(C(=O)O)[nH]c3ccccc23)cc1	7.7	105.5	54.9*	44.4*	2.4	66.4*	30.4*
CC1=C(C(=O)Nc2ccc(C(=O)N3CCN(c4cccc(Cl)c4)CC3)cc2)SCCO1	0.1	107.7	3.8	42.0*	-1.2	0.4	23.8
CN(C)S(=O)(=O)Nc1cc(Cl)cc(Cl)c1	3.5	98.9	6.8	1.7	-1.8	5.1	x
COC(=O)[C@@]1(Cc2ccc(F)cc2)[C@H]2c3cc(C(=O)N4CCCC4)n(CCCNc4ncc(C(F)(F)F)cc4Cl)c3C[C@H]2CN1C(=O)c1ccccc1	-1.2	x	-10.1	15.2	8.9	1.1	x
Cc1c(C(=O)OCC(=O)NCc2ccc3c(c2)OCO3)cccc1[N+](=O)[O-]	2.6	108.5	-0.3	4.2	-6.7	3.0	x
COc1ccc(OC)c2c1cc(C(=O)N[C@H](C(=O)N1CCC(C(=O)O)CC1)C(C)C)n2C	6.4	99.1	-7.0	x	8.4	3.4	x
Oc1ccc(/C=N\Nc2cc(N3CCOCC3)nc(N3CCOCC3)n2)c(O)c1	9.1	113.6	-4.0	8.2	25.8	4.1	x

Source: PubChem
